The list is not random: actives were taken first. Their share in the collection is about 4%.
tim23-1 inh – growth inhibitors of tim23-1 mutant yeast, primary screen, luminescence, uHTS. S. cerevisiae tim23-1 growth, BacTiter-Glo luminescence, 24 h. inhibition, % at 20 µM. hit rate 1.3% among 330,000;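 active = growth inhibition of the mutant yeast at or above 50%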;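 also: temperature-sensitive mutant grown at 25 °C; plate controls were DMSO-treated mutant yeast for no effect and medium wells lacking yeast for full effect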
NALP1 inh – NALP1 inflammasome inhibitors in reconstituted yeast, colorimetric, S. cerevisiae, triplicate retest; AID 2071, 2009; inhibition, % at 10 µM; hit rate 0.61% among 280,000; S. cerevisiae NALP1/ASC/caspase-1 growth, X-gal OD620, 72 h; in the data active = inhibition mostly above about 24%, no sharp cut-off; inactive = mostly below about 32%
TIM10 inh – growth inhibitors of isogenic TIM10 control yeast, primary screen, counter-screen for tim10-1 yeast inhibitor project, luminescence, uHTS; hit rate 1.4% among 330,000; inhibition, % at 10 µM; S. cerevisiae TIM10 strain growth, BacTiter-Glo luminescence, 24 h;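 active = inhibition of 40% or more at the single tested concentration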;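 also: wild-type TIM10 isogenic control strain grown at permissive 25 °C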
tim10-1 inh – growth inhibitors of tim10-1 mutant yeast, primary screen, luminescence, uHTS; S. cerevisiae tim10-1 ts strain growth, BacTiter-Glo, 24 h; inhibition, % at 20 µM; hit rate 2.2% among 330,000; AID 463190, 2010;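 active = inhibition of at least 40%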;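 also: mutant grown at 25 °C; 0% = DMSO wells with yeast and 100% = wells holding no yeast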
NALP3 yeast inh – NALP3 inflammasome inhibitors in reconstituted yeast, primary screen, luminescence, uHTS; Yeast reconstituted NLRP3/ASC/caspase-1, beta-gal luminescence, 24 h; inhibition, % at 10 µM; hit rate 0.39% among 330,000; AID 2825, 2010;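 active = inhibition of 50% or more; inactive = inhibition below 50%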;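 also: plate controls were induced DMSO wells for no effect and uninduced yeast grown without galactose for full effect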
tim23-1 confirm – tim23-1 mutant yeast growth inhibitors, confirmation, luminescence, single concentration; inhibition, % at 20 µM; shares compounds with tim23-1 inh; hit rate 83% among 4,400; S. cerevisiae tim23-1 growth, BacTiter-Glo luminescence, 24 h;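 active = inhibition above about 39% in either of two replicate wells at 20 µM, limit read from the data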;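 also: temperature-sensitive tim23-1 mutant grown at 25 °C; 0% = DMSO wells with yeast and 100% = medium wells without yeast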
Numbers without * were called inactive; . = no result given.

SMILES	tim23-1 inh	NALP1 inh	TIM10 inh	tim10-1 inh	NALP3 yeast inh	tim23-1 confirm
COc1ccc2c(c1)[C@H]1[C@H](CO2)[C@H](c2ccccc2)[C@]2(C)C(=O)Nc3ccc(C)cc3C(=O)N12	51*	.	12	21	8	43*
COc1ccccc1NC(=O)c1cc2cc(Br)ccc2cc1O	.	20	.	.	.	.
CC(O)c1cccc(N=Cc2ccc3ccccc3c2O)c1 (stereo not drawn)	54*	-5	9	-2	10	42*
Clc1ccc(CCNc2ncnc3c2nnn3Cc2ccccc2)cc1	0	13	-1	4	21	.
NC(=O)c1cc(NC(=O)CCNS(=O)(=O)c2cccc(C(F)(F)F)c2)cc(C(N)=O)c1	5	-4	-11	0	9	.
O=C(Cn1c(=O)n(-c2cccc(C(F)(F)F)c2)c(=O)c2sccc21)NCC1CCCO1 (stereo not drawn)	3	6	0	9	21	.
Cc1cc2nc(C)c3c(n2n1)CCC3	9	-6	-13	7	-2	.
COc1nccc(C(F)(F)F)c1C(=O)NC(=O)Nc1ccccc1	13	5	11	13	10	.
CCn1cc(CNC(=O)c2cc(COc3ccc(F)cc3F)on2)cn1	-3	28	-10	12	3	.
Clc1ccccc1CSc1nnc(-c2ccccn2)n1Cc1ccco1	52*	4	9	31	-69	54*
CCC(=O)N(C)/C=C1\Sc2ccccc2C1=O	53*	-1	-15	-25	21	5
CCOC(=O)c1nnsc1NC(=O)Nc1ccc(OC)cc1	84*	14	8	-14	21	2
C#CCN(C(=O)c1ccc(OC2CCN(Cc3ccccn3)CC2)cc1)C1CCCCC1	7	-7	-3	23	13	.
O=[N+]([O-])c1cc(O)c2ncccc2c1	67*	20	17	28	17	70*
Cn1c(-c2ccsc2)c(-c2cccs2)c2cc(-c3ccc4cc[nH]c4c3)ccc21	14	.	1	21	13	.
COC(=O)N/N=C/c1ccccc1OCCOc1ccc(OC)cc1	51*	13	-3	2	2	48*
O=C(NC1CCCN(Cc2ccc(Cl)cc2)C1)c1ccoc1 (stereo not drawn)	14	12	4	6	17	.
Cc1nn(C)cc1CN1CCCC(C(=O)c2ccc(-c3ccccc3)cc2)C1 (stereo not drawn)	4	15	8	16	29	.
Clc1ccc2nc(CSCc3ccccc3)cn2c1	10	1	8	10	35	.
O=C(c1ccco1)N1CCN(C(=O)c2ccc(-c3cccc(C(F)(F)F)c3)o2)CC1	23	.	-13	0	-3	.
CCn1c(=O)c2cc(C(=O)NCCC(C)C)sc2c2ccccc21	24	33	2	25	17	.
CCOc1ccc(-c2cccc(NC(=O)c3ccco3)c2)nn1	54*	.	-24	13	11	14
O=C(COCc1ccccc1)N[C@@H]1c2ccccc2CC[C@H]1OCc1ccccc1	52*	.	17	25	.	38
S=c1[nH]nc(-c2cc(-c3ccccc3)n[nH]2)n1/N=C/c1ccccc1	-7	.	-10	-3	16	.
Oc1ccc(/C=N/Nc2cccc3cccnc23)c(O)c1	58*	26	19	-4	36	57*
SMILES	tim23-1 inh	NALP1 inh	TIM10 inh	tim10-1 inh	NALP3 yeast inh	tim23-1 confirm
C[n+]1c2n(c3ccccc31)N=C(c1ccc(-c3ccccc3)cc1)CS2	60*	15	8	-3	10	47*
COc1cccc(C(=O)c2c(-c3ccccc3)ncc3cc(OC)c(OC)cc23)c1	54*	.	-13	21	.	33
CC(=O)Cn1cnc2sc(-c3ccccc3)cc2c1=O	10	4	15	11	16	.
C#CCOCCOCCOCCNc1nc(N2CCN(C(=O)CCCCCCCCCCNC(=O)Cn3cc(CCCCCN)nn3)CC2)nc(N2CCN(C(=O)CCCCCCCCCCNC(=O)[C@H](CO)n3cc(CCCCCN)nn3)CC2)n1	53*	.	11	34	33	45*
COCCn1c(SCC(=O)Nc2ccccc2OC)nc2ccccc2c1=O	14	5	-13	-22	14	.
CCc1nnc(NC(=O)CN2CCN(c3nc(-c4ccccc4)cs3)CC2)s1	50*	23	31	37	14	41*
Cc1cccc(NC(=S)NC(=O)/C=C/c2ccco2)n1	57*	26	21	23	10	40*
Cc1c(OCc2ccccc2)c(=O)ccn1Cc1ccccc1	8	0	3	7	12	.
CCCOc1ccc2ccccc2c1/C=C1\SC(=O)NC1=O	55*	3	8	20	-29	51*
Cc1ccc(Nc2nc3ccccc3s2)c(C)c1	58*	35	37	38	-2	46*
CC(C)C1Cc2c(sc3ncnc(NN)c23)CO1 (stereo not drawn)	52*	8	7	30	11	27
COCCCNC(=O)C1CCN(C(=O)c2oc3cc4sc(N(C)C)nc4cc3c2C)CC1	0	24	5	-5	13	.
O=C(c1ccco1)N1CCN(C(=O)c2ccc(-c3ccc(Cl)cc3)o2)CC1	51*	.	18	2	8	40*
O=C(Nc1nc2ccccc2s1)C1CCCN1S(=O)(=O)c1ccc(Cl)cc1 (stereo not drawn)	55*	22	7	40	14	50*
COc1cc(OC)c(C(=O)OCC(=O)N2CCOCC2)cc1OC	-4	26	4	-2	-13	.
O=C(C1CCN(S(=O)(=O)c2cccc3nsnc23)CC1)N1CCCCC1	10	9	-3	13	0	.
S=C1NC2(CCCCC2)NN1c1ccccc1	-31	9	-32	2	22	.
COc1ccc(Nc2nc3ccc(OC)cc3s2)cc1	61*	7	36	26	6	40*
CCOC(=O)NNc1ccc2nonc2c1[N+](=O)[O-]	56*	10	31	20	-17	69*
COc1cccc(C(=O)Nc2ccc(S(=O)(=O)Nc3cc(C)nc(C)n3)cc2)c1	13	-5	2	-3	6	.
CCCC(NC(=S)NCC1CCCO1)C12CC3CC(CC(C3)C1)C2 (stereo not drawn)	51*	-14	37	39	20	51*
Nc1cc(OC(=O)c2ccc(F)cc2)nn1S(=O)(=O)c1ccccc1	37	8	39	26	7	.
COc1cc(C2NC(=O)CCC2[N+](=O)[O-])cc(Br)c1OC (stereo not drawn)	1	5	0	2	9	.
COCCCNc1nc(CC(C)C)nc2c1nnn2Cc1ccccc1	16	5	3	1	12	.
CCCCC(=O)NC(c1ccc(Cl)cc1)c1ccc2cccnc2c1O (stereo not drawn)	56*	.	-42	-19	14	49*
O=C(/C(=C/O)N=Nc1ccc(Cl)cc1)c1ccncc1	62*	-4	-20	16	10	57*

Source: PubChem BioAssay
